Screens: PubChem BioAssay, several laboratories
A selection: hits, their analogues and other compounds. The true share with any hit is near 1.1%.
SSB-PriA inh: inhibitors of Klebsiella pneumoniae PriA binding to SSB C-terminal tail | AlphaScreen SSBct-PriA binding, biotinylated peptide | inhibition, % at 33 µM | 430,000 compounds, 0.6% hits | AID 1272365; in the data active = inhibition mostly above about 37%, no sharp cut-off; inactive = mostly below about 20%;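 also: plate controls were negative control peptide for no effect and reference peptide for full effect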
Mtb UGM inh: Mtb UDP-galactopyranose mutase inhibition; purified UGM, fluorescence polarization probe displacement; inhibition, % at 10 µM; AID 504406; 320,000 compounds, 0.06% hits; in the data active = inhibition above about 10%, passing the limit was not always enough
Rv3671c inh: inhibitors of M. tuberculosis serine protease Rv3671c | P9WHR9 | 320,000 compounds, 0.048% hits | inhibition, % at 5.96 µM; in the data active = inhibition above about 38%;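 also: extracellular domain of Rv3671c used as enzyme; 0% = enzyme with DMSO and 100% = no enzyme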
Target sequence (P9WHR9 whole entry, looked up, the tested form may be a part): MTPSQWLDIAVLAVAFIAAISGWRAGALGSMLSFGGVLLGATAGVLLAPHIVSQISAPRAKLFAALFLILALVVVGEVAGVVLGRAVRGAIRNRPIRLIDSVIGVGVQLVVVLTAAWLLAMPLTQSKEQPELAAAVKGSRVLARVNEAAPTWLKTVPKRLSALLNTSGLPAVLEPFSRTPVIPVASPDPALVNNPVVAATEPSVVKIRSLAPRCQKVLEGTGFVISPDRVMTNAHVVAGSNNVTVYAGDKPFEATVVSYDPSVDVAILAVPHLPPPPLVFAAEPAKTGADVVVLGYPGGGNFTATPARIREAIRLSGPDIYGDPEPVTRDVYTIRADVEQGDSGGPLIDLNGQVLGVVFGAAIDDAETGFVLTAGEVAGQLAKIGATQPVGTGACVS
Mtb bLac sens: beta-lactam sensitization of Mtb H37Rv; M. tuberculosis H37Rv growth with meropenem, percent inhibition; inhibition, % at 25 µM; 330,000 compounds, 0.27% hits; call rule not given here;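 also: growth measured after seven days incubation then overnight dye step; 0% = bacteria only wells and 100% = bacteria with antibiotic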
RecA intein inh: blocks M. tuberculosis RecA intein splicing; P9WHJ3; cell-free RecA intein splicing, fluorescence; inhibition, % (test concentration not listed); 290,000 compounds, 0.75% hits; in the data active = inhibition above about 30%;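 also: 0% = vehicle wells and 100% = reference inhibitor control wells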
* hit, by the source's call; ! = not confirmed by another sample.

CN(CCO)c1ncnc2nc[nH]c12 was read as SSB-PriA inh 104.2*, Mtb UGM inh -0.8, Rv3671c inh 6.0, Mtb bLac sens 1.4 and RecA intein inh 0.6.
`O=C(NCCn1cccc1)C1CCc2nc[nH]c2C1` (stereo unspecified) gave SSB-PriA inh -8.0.
O=C(Oc1cccc(OC(=O)c2ccco2)c1)c1ccco1 was read as SSB-PriA inh 7.9, Mtb UGM inh 5.3, Mtb bLac sens 23.5 and RecA intein inh 49.3*.
For COc1cc(C(=O)NN=C(C)Cn2nc([N+](=O)[O-])cc2C)ccc1O the results were SSB-PriA inh -2.9.
`Cc1[nH]nc2c1[C@@H](c1ccccc1[N+](=O)[O-])C(C#N)=C(N)O2` gave SSB-PriA inh 7.7, Mtb UGM inh 1.6, Rv3671c inh -1.9, Mtb bLac sens 10.2 and RecA intein inh -0.3.
For N#C/C(N=Nc1ccccc1O)=N\Nc1ccccc1O the results were SSB-PriA inh active, Mtb UGM inh 1.7, Rv3671c inh -154.8, Mtb bLac sens 100.5 and RecA intein inh -2.7.
Screening COC(=O)Cn1cc(/C=C2\C(=O)NC(=O)N(c3ccc(OC)cc3)C2=O)c2ccccc21 returned SSB-PriA inh -4.4, Mtb UGM inh 1.5, Rv3671c inh -6.0, Mtb bLac sens 12.2 and RecA intein inh -11.4.
`COc1ccc(OC)c(-c2cc(C3CCN(c4ncccc4[N+](=O)[O-])CC3)[nH]n2)c1` gave SSB-PriA inh 65.0*, Mtb UGM inh 1.4, Rv3671c inh -5.9, Mtb bLac sens 98.6 and RecA intein inh 11.8.
For Cc1cc(C)cc(N2CC(c3nc(-c4ccccc4F)no3)CC2=O)c1 (stereo unspecified) the results were SSB-PriA inh -4.0.
For O=C(O)[C@@H](c1ccccc1)N1Cc2ccccc2C1=O the results were SSB-PriA inh -4.9, Mtb UGM inh -2.1, Rv3671c inh 7.3, Mtb bLac sens -2.6 and RecA intein inh 32.1*.
For Cc1c(Cl)cccc1S(=O)(=O)Nc1cccc(-c2cnc3n2CCC3)c1 the results were SSB-PriA inh -7.0.
For O=C(Nc1ccccc1)Nc1nc(C(=O)O)cs1 the results were SSB-PriA inh 63.0*.
`CCOC(=O)Nc1ccc2c(c1)Nc1ccccc1S2` gave SSB-PriA inh 53.3*, Mtb UGM inh 0.3, Rv3671c inh 8.8, Mtb bLac sens 40.7 and RecA intein inh -7.9.
For O=c1cc(O)c2ncccc2[nH]1 the results were SSB-PriA inh 129.0*.
`COc1ccc(C(=O)N/N=C(\C)CC(=O)Nc2ccccn2)cc1OC` gave Mtb UGM inh 4.1, Rv3671c inh -3.0, Mtb bLac sens 8.0 and RecA intein inh 16.5.
For CN(N=Nc1ccc([N+](=O)[O-])cc1)c1ccccc1 the results were SSB-PriA inh 11.2, Mtb UGM inh 25.6*, Rv3671c inh -6.7, Mtb bLac sens 50.7 and RecA intein inh -1.3.
Screening CCOC(=O)N1CC=C2C(C#N)=C(N)C(C#N)(C#N)[C@H](c3ccc(OCC)c(OCC)c3)[C@H]2C1 returned SSB-PriA inh -2.2, Mtb UGM inh 0.9, Rv3671c inh 3.4, Mtb bLac sens -9.3 and RecA intein inh 8.3.
`c1ccc(-c2csc(Nc3ccccn3)n2)cc1` gave SSB-PriA inh -5.7, Mtb UGM inh -0.5, Rv3671c inh 5.6 and Mtb bLac sens 8.6.
For CN(C)c1ccc(N=Nc2ccccc2C(=O)OCC(=O)N2CCCCCC2)cc1 the results were SSB-PriA inh 63.7, Mtb UGM inh 0.4, Rv3671c inh 1.7, Mtb bLac sens 28.5 and RecA intein inh 2.4.
For O=c1c2[nH]c3ccc(Br)cc3c2ncn1CCCn1ccnc1 the results were SSB-PriA inh 60.7*, Mtb UGM inh -0.4, Rv3671c inh -11.3, Mtb bLac sens -17.4 and RecA intein inh 0.6.
`CS(=O)(=O)Nc1ccc(N2CCN(c3ccc(C(F)(F)F)cn3)CC2)nc1` gave SSB-PriA inh -5.2, Mtb UGM inh 1.6, Rv3671c inh 5.2, Mtb bLac sens 4.1 and RecA intein inh 6.1.
For CCCc1c(C)c2c(C)[nH]nc2oc1=O the results were SSB-PriA inh -4.2, Mtb UGM inh -1.0, Rv3671c inh -1.5, Mtb bLac sens -3.5 and RecA intein inh 41.1*.
Screening Cn1c2ccccc2c(=O)n2c(=O)c3ccccc3cc12 returned Mtb UGM inh 2.2, Rv3671c inh -152.0, Mtb bLac sens -1.7 and RecA intein inh 93.2*.
Nc1nc(-c2ccc(-c3ccccc3)cc2)cs1 was read as SSB-PriA inh 13.9, Mtb UGM inh 0.4, Rv3671c inh -4.6, Mtb bLac sens 54.9 and RecA intein inh 4.5.
For CCOc1cc(N2CCN(S(=O)(=O)c3ccc4c(c3)OCCO4)CC2)nc(C)n1 the results were SSB-PriA inh -5.0.
For CC(CC(=O)Nc1ccc(N(C)C)cc1)=NNC(=O)c1ccc(Cl)cc1Cl the results were SSB-PriA inh 12.0.
Screening O=C(Nc1ccc(-c2ccc3nnc(-c4ccccn4)n3n2)cc1)c1cccc(F)c1 returned SSB-PriA inh 40.0*.
`Cc1cc2ncc(CCCNC(=O)CCc3ccc(S(C)(=O)=O)cc3)cn2n1` gave SSB-PriA inh 0.0.
Cc1ccc(S(=O)(=O)NC(CC(N)=O)C(=O)O)cc1 (stereo unspecified) was read as SSB-PriA inh -4.7, Mtb UGM inh -0.6, Rv3671c inh 0.0, Mtb bLac sens 2.3 and RecA intein inh 7.5.
CC(O)CNc1ncnc2nc[nH]c12 (stereo unspecified) was read as SSB-PriA inh -7.7, Mtb UGM inh -3.3, Rv3671c inh -0.5, Mtb bLac sens -7.2 and RecA intein inh -0.6.
O=C(O)c1ccccc1NS(=O)(=O)c1ccc(NN=Cc2ccc(O)c(O)c2)c([N+](=O)[O-])c1 was read as SSB-PriA inh 44.2*.
`COc1ccc(OC)c(S(=O)(=O)NCCOc2ccc(F)cc2)c1` gave SSB-PriA inh -14.0.
For O=C(NCC#CCOc1ccc2c(c1)OCO2)c1ccsc1 the results were SSB-PriA inh 30.0.
For O=C(NCCCn1ccnc1)C(=O)NCC1OCCN1S(=O)(=O)c1ccc2c(c1)OCCO2 (stereo unspecified) the results were SSB-PriA inh 23.0*!, Mtb UGM inh -1.4, Rv3671c inh -0.9, Mtb bLac sens -12.2 and RecA intein inh -1.2.
`Nc1ccccc1Nc1cc(-c2cccc(Cl)c2)nn1-c1ccccc1` gave SSB-PriA inh 58.2*, Mtb UGM inh 0.3, Rv3671c inh 5.3, Mtb bLac sens 12.6 and RecA intein inh 22.4.
